The text below walks through data of ChEMBL document CHEMBL3988442, “University of Dundee, Small-Polar-MMV Screening Library” (2021).

Screen size: about 48,000 compounds; about 13,000 (27%) showed an effect of 50% or more. The list shows a part of the results.

For the experiment, the system named is Wolbachia pipientis. Briefly: Anti-Wolbachia Cell-Based Screen. Type of experiment: functional. Set-up: scale not given: in the data most compounds retested in dose-response had high values. To be noted: 5 µM.
For the compound `CC(C)NC(=O)CNC(C)COc1ccccc1` (stereo not given), the “Percent Effect” value is on record as 2.359%.
In the case of `O=C1CC(N(C(=O)c2ccccc2Br)C2CC2)C(=O)N1` (stereo not given) it was -20.12%.
In the case of `CCCOCCCNc1nccc(-c2cn(C)nc2C)n1` it was -3.491%.
In the case of `O=C(CCc1ccc(=O)[nH]n1)N1CCCC(COc2ccc(F)cc2)C1` (stereo not given) it was -3.616%.
Consider `CC(C)Cn1cncc1CNC1CCSC1` (stereo not given), for which the “Percent Effect” value is 0.928%.
In the case of `Cc1noc2ncc(C(=O)NCC3CCN(C(C)C)C3)cc12` (stereo not given) it was -9.955%.
In the case of `COc1c(CNCc2cccc(CN(C)C)c2)c(C)nn1C.Cl` it was -1.675%; in that of `CCN(CC)C(=O)[C@@H]1C[C@@H](NC(=O)c2ccn(C(C)(C)C)c2)CN1C`, -2.553%; in that of `CCC(=O)N1CCC2(CC1)C(c1cccnc1)CC(=O)N2CCOC.O=C(O)C(F)(F)F` (stereo not given), 110.5%.
In the case of `Cc1cc(C)nc(N2CCC(c3cncc(-n4ccnc4)n3)CC2)n1` it was 132.5%.
For `CC(C)(C)C(O)CN1CCN(CC(=O)NCC(F)(F)F)CC1` (stereo not given), the “Percent Effect” value turned out to be 8.391%.
Next, `Cc1cc(C)cc(OCCC(=O)NC2CC(=O)N(C)C2)c1` (stereo not given): -4.77%; `Cc1cc(C)n(C2CN(CC(O)c3ccc4c(c3)OCO4)C2)n1` (stereo not given): -2.648%.
Next, `CN1CCN(C2CCN(CCOc3ccc(F)cc3)CC2)C1=O`: -2.232%; `O=C(NCCn1cnc(C2CCCC2)cc1=O)c1ccc(=O)[nH]n1`: -1.303%.
Next, `CN(C)C[C@H]1OC[C@@H]2CN(C(=O)NCc3cccnc3)CC[C@@H]21.O=C(O)C(F)(F)F.O=C(O)C(F)(F)F`: -2.462%; `COc1c(C2CCCN2C(=O)c2cscn2)c(C)nn1C` (stereo not given): 88.43%.
For `O=S(=O)(C1CC1)N1CCOCC2(CN(c3ncccn3)CCO2)C1` (stereo not given), the “Percent Effect” value is -5.762%.
Next, `COc1ccc(CN2CCCCC2CNC(=O)OC(C)(C)C)cc1F` (stereo not given): 23.02%; `O=C(c1nc(=O)[nH][nH]1)N1CCC2(CCCCC2)C1`: -9.423%.
Next, `O=S(=O)(c1cccnc1)N1CCN(CC(O)c2ccccc2)CC1` (stereo not given): 2.359%; `CCOc1cccc(COC(=O)c2scnc2C)n1`: -15.18%; `CN(C)c1ncc2c(n1)N(C)CCN(CC1CC1)C2=O`: 109.4%.
`CC(C)c1nnc2n1CCN(C(=O)c1ccc(CN(C)C)cc1)C2`: the “Percent Effect” value is listed as -8.921%.
With `Cc1ccnn1CCC(=O)N1CCOC(CCc2ccccc2)C1` (stereo not given), the “Percent Effect” value came to -2.997%.
In the case of `CC(NC(=O)N1CCC2(C1)OCCO2)c1cccc(Cl)c1` (stereo not given) it was -15.89%.
As for `CCCC1(CO)CCCN(c2ncccc2F)C1` (stereo not given), the “Percent Effect” value is -3.484%.
Next, `CC(C)n1nc2c(cc1=O)CN(CC1CCCCO1)CC2` (stereo not given): 3.458%; `Cc1ccc(CN(C(=O)c2cccc(NC(N)=O)c2)C2CC2)o1`: -0.2723%; `CCC(CNC(=O)N1CCOCC2(CCOCC2)C1)c1ccccc1` (stereo not given): -24.39%.
Next, `COCCN(Cc1ccoc1)C(=O)c1c(F)cccc1Cl`: -1.026%; `COc1ccc(CNC(Cc2ccsc2)c2ccc(C)cn2)c(OC)c1` (stereo not given): 101.2%.
Take `CN(Cc1ccco1)C(=O)[C@@]12CNC[C@@H]1CN(C1CCCC1)C2`: the “Percent Effect” value turned out to be -1.971%.
Next, `O=C(C[S+]([O-])C1CCCC1)NCCOc1cccc(Cl)c1` (stereo not given): -1.497%; `CCc1c(C)nc(C)nc1N1C[C@@H](CN(C)C)[C@@H](CO)C1`: -2.089%.
With `CC(C)[C@H](NS(C)(=O)=O)C(=O)NCc1cc(-c2cccc(Cl)c2)nn1C`, the “Percent Effect” value is listed as 123.3%.
Take `COc1ccccc1CNCc1nn(-c2ccccc2)c2c1CCC2`: the “Percent Effect” value is -29.63%.
Turning to `COc1c(C)cnc(CN2CCCCC2Cn2nc(C)nc2C)c1C` (stereo not given), the “Percent Effect” value is reported as 6.225%.
In the case of `Cc1oncc1C(=O)N1CC[C@H]2[C@H](CO[C@@H]2CNS(C)(=O)=O)C1` it was -5.011%.
Next, `CCc1csc(C2CCCN(C(=O)c3ccc(=O)n(CC)n3)C2)n1` (stereo not given): 101.1%.
In the case of `CC(=O)c1ccc(C(=O)NCc2ccnc(N(C)C)n2)cc1` it was -2.815%; in that of `O=C(O)c1ccc(N2CCC(Cc3ccccc3)CC2)nn1`, 3.318%.
Turning to `Cc1cnn(CC2CCCCN2CCC(=O)Nc2cc(C)on2)c1` (stereo not given), the “Percent Effect” value is given as 2.664%.
In the case of `Cc1noc([C@@H]2C[C@H]3OCC[C@H]3N(S(=O)(=O)N(C)C)C2)n1` it was 112.3%; in that of `O=C(COc1cccc(F)c1)N1CCCCC1c1ccn2ccnc2n1` (stereo not given), 137.7%; in that of `Cn1ccnc1-c1cccc(NC(=O)NCCCO)c1`, -3.437%.
Next, `CC1=N[C@@]2(CC[C@@H]3CN(S(C)(=O)=O)C[C@@H]32)C(=O)N1CC(C)C`: -10.09%; `Cc1cc(N(C)Cc2cc(C)on2)n2nc(C)c(C)c2n1`: -5.11%; `COc1c(CNC2(c3noc(C)n3)CCC2)c(C(C)C)nn1C.Cl`: -8.281%.
In the case of `O=C1CC2(CCN(S(=O)(=O)C3CC3)C2)CN1c1cncnc1` (stereo not given) it was 7.231%.
In the case of `Cc1ccc(CN2CC[C@H]3OCC[C@@]3(C(=O)N3CCCO3)C2)s1`, the “Percent Effect” value turned out to be 100.6%.
In the case of `CNc1ncccc1CN1CCN(C)CC(C(=O)N(C)C)C1` (stereo not given) it was 106.5%.
In the case of `COc1ccc(N(c2ccc(C)cc2)c2ccc(C(=O)O)s2)cc1`, the “Percent Effect” value is reported as 128.9%.
Next, `CC(C)(CNC(=O)CSc1nnnn1C1CC1)c1ccccc1F`: 14.51%.
Next, `CS(=O)(=O)N1CCC(C(=O)NC(Cc2ccsc2)c2nccs2)CC1` (stereo not given): -7.112%; `Cn1ncc(NC(=O)Cn2ccc(-c3ccc(F)cc3)n2)n1`: 6.673%.
Next, `COC(=O)c1cccc2nc([C@H]3CCN(Cc4ccccc4)C3)oc12`: -1.952%; `CCN(CC)S(=O)(=O)N1CCCN(CC2CCCO2)CC1` (stereo not given): 96.25%; `CCS(=O)(=O)N1CCC2(CC1)CN(Cc1ccccn1)C(=O)CO2.O=C(O)C(F)(F)F`: -5.616%.
Consider `O=C(C1CCOC1)N1CCc2ncc(CNc3ccccn3)n2CC1` (stereo not given), for which the “Percent Effect” value came to -18.08%.
In the case of `Cc1noc(OCCOc2cccc(C#N)c2)n1` it was 0.996%; in that of `OCCNc1nccc(-c2c[nH]nc2-c2cccnc2)n1`, 121.3%.
Next, `CS(=O)(=O)N1CCOCC2(CCN(Cc3ccoc3)CC2)C1.O=C(O)C(F)(F)F`: 115.7%; `O=C(NCc1nnc2n1CCC2)NCC1(c2cccc(F)c2)CC1`: 112.3%; `CCOC(=O)c1nc(COc2c(C)occc2=O)no1`: 107.7%.
Next, `CN(CC1COc2ccccc2O1)C(=O)NCCCn1cncn1` (stereo not given): -12.38%; `CCC(=O)NCc1cc(Br)ccc1OC(F)F`: -1.176%; `O=C(Cc1ccccc1)N1Cc2nccn2CC(CN2CCCC2)C1.O=C(O)C(F)(F)F` (stereo not given): 14.72%.
For `CCc1cc(O)n2nc(C3CCCN3C(=O)c3ccccn3)cc2n1` (stereo not given), the “Percent Effect” value turned out to be 131.2%.
In the case of `Cc1ccc(CN(C)C(=O)CN2CCc3ccccc3C2)o1` it was 87.7%; in that of `CN1CC[C@H]2CN(C(=O)c3ccc4sc5c(c4c3)CCNC5=O)C[C@H]21`, 3.711%; in that of `O=C(COC[C@H]1CC[C@H]2[C@H](CCN2c2ncccn2)O1)N1CCCC1.O=C(O)C(F)(F)F`, -10.98%.
Next, `CCN(CC)c1ccc2ccc(C(=O)N(C)C)cn12`: -16.77%.
On to `CN1CCCC(N(C)S(=O)(=O)c2cccc3ncccc23)C1` (stereo not given), for which the “Percent Effect” value turned out to be 142.2%.
`Cn1cccc1CN1CCc2ncnc(-c3cccnc3)c2CC1`: the “Percent Effect” value amounted to 88.44%.
Consider `CCCS(=O)(=O)NC(=O)c1sc(C2CCCC2)nc1C`, for which the “Percent Effect” value came to -2.065%.
Next, `CS(=O)(=O)N1CCC(CNc2cc(Cl)ccc2C#N)CC1`: 125.4%; `CCc1ncc(C(=O)NCCn2c(C)cc(C)nc2=O)cn1`: 5.273%.
Next, `O=C(O)C(F)(F)F.O=C(c1c[nH]cn1)N1CCOCC2(C1)CN(c1ccccc1)C(=O)CO2` (stereo not given): 97.27%; `Cc1cnn(CC2CN(CC(=O)NCc3ccccn3)CCO2)c1` (stereo not given): -0.3283%; `COc1ccccc1C(=O)N1Cc2cc(C)ccc2OCC1CN(C)C.Cl` (stereo not given): -11.9%.
In the case of `Cc1cccc2nc(CN3CCC(Cn4ccnn4)CC3)cc(=O)n12`, the “Percent Effect” value is reported as -3.748%.
For the compound `COCc1cnc2n1CCN(C1CCC1)C2C.O=C(O)C(F)(F)F` (stereo not given), the “Percent Effect” value stood at 11.12%.
Consider `CCc1nnc(CNCC2CCN(CC(O)c3ccccc3)CC2)o1` (stereo not given), for which the “Percent Effect” value is given as 1.305%.
In the case of `Cc1cc(C[C@@H]2COC[C@H]2NCc2ccccc2C(F)(F)F)on1.O=C(O)CC(O)(CC(=O)O)C(=O)O` it was -4.697%; in that of `CCn1nc2c(cc1=O)CN(CC(=O)N(C)c1nccs1)CC2`, -28.1%; in that of `CCCC1(CNCc2ncc[nH]2)CCC1`, -4.212%.
In the case of `COc1cc(CNCc2ccc(C(C)O)cc2)cc2c1OCO2` (stereo not given) it was 0.7709%; in that of `O=S(=O)(NCC1(O)CCOCC1)c1c(F)cccc1F`, -2.026%; in that of `O=C1CCC(c2nc(C3CCN(C(=O)C4CC4)CC3)no2)N1` (stereo not given), 107.7%.
In the case of `CN1CCN(C(=O)CCC(=O)c2cccs2)Cc2ccccc21` it was -12.13%; in that of `CN(C)S(=O)(=O)N1CCC(OCCCc2ccccc2)C1` (stereo not given), -12.64%.
`COc1c(CNC2CCN(c3ncccn3)CC2)c(C(C)C)nn1C`: the “Percent Effect” value is listed as -7.484%.
In the case of `CCc1noc(CN2CCCC(Cn3nc(C)nc3C)C2)n1` (stereo not given) it was 134.9%.
In the case of `O=C(C1CC1)N1CCC(C(=O)N2CCC(c3ccc(F)cc3)C2)CC1` (stereo not given) it was -1.259%; in that of `Cc1noc(CS(=O)(=O)c2cc(F)ccc2F)n1`, 2.12%; in that of `CCCN1CC2(CCN(C)CC2)CC1C(=O)NCCn1cc(C)cn1` (stereo not given), 2.434%.
Next, `C=Cc1ccc(CN2CCCC3(CNC(=O)c4ccccc4O3)C2)cc1` (stereo not given): 88.72%; `CC(=O)N1CCC(c2nn(C)c3nccnc23)C1` (stereo not given): 104.2%; `c1csc(-c2noc(COCC3CCCO3)n2)c1` (stereo not given): 0.9659%.
